Experimental data from PubChem BioAssay AID1851 (National Center for Advancing Translational Sciences (NCATS), 2009).
Screen size: about 16,000 compounds; about 4,000 (25%) were called active. Another 26% or so got no clear call; they are omitted. A selection follows. Unmarked numbers belong to inactive results. The call rests on the fitted dose curve; in most records, active means well fitted curve in the direction sought with a large enough effect; inconclusive means small, poorly fitted or top-dose-only effect, or effect the other way; inactive means no such curve, though single readings can be large or run the other way.

These compounds were tested against Cytochrome P450 2C9 (Homo sapiens) (UniProt P11712) (assay: Cytochrome panel assay with activity outcomes). Settings: recombinant CYP, pro-luciferin dealkylation, luminescence, p450-cyp2c9; series mostly up to 57.1 µM; activity, negative = inhibition: at the top concentration.
On the % scale 0 is the no-effect control and ±100 the full control effect.

Sequence of Cytochrome P450 2C9 (Homo sapiens) (P11712 whole entry, looked up): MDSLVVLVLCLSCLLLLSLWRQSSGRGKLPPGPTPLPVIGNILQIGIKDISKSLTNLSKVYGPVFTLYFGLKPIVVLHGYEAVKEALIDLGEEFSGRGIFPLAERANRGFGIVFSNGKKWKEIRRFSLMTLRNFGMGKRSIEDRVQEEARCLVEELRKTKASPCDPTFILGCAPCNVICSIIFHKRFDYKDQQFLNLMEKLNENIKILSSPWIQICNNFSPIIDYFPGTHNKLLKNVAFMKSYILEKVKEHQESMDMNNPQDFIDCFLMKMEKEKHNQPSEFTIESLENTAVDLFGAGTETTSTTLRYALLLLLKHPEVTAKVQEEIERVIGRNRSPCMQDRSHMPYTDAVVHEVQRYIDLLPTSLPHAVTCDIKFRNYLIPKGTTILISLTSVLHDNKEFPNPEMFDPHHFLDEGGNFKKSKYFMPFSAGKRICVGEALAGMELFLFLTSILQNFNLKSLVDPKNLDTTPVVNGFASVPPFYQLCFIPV

Row | Structure (SMILES) | AC50 | activity, negative = inhibition
1 | O=C(CC1CCCCC1)N1CCC(c2nc(-c3ccc(S(=O)(=O)N4CCCC4)cc3)no2)CC1 | 7.94 µM (active) | –
2 | CCOC(=O)COc1c(OC)cc(Cl)cc1C1Nc2ccccc2C(=O)N1c1cccc(C)c1 (configuration not stated) | 0.708 µM (active) | –
3 | CC1CN(C(=O)COc2ncnc3ccccc23)CC(C)O1 (configuration not stated) | – | -10.4%
4 | Cc1cccc(NC(NC(=O)c2cccnc2)C(Cl)(Cl)Cl)c1 (configuration not stated) | 2.24 µM (active) | –
5 | O=C(O)Cc1ccc2ocnc2c1 | – | -22.7%
6 | COc1cccc(Cn2c(=O)c(-c3cccs3)nc3cncnc32)c1 | 2.51 µM (active) | –
7 | c1ccc(CNc2ccnc(-c3ccoc3)n2)cc1 | – | -18.3% [at 2.29 µM]
8 | COc1cc(C(=O)NCCC(=O)NCc2ccc3c(c2)OCO3)cc(OC)c1OC | – | -28.6%
9 | CC(C)CNC(=S)N1CCN(C)CC1 | – | -15.7%
10 | Cc1c(NC(=O)CN2C(=O)C3C4C=CC(C4)C3C2=O)c(=O)n(-c2ccccc2)n1C (configuration not stated) | – | -21.2%
11 | COc1cccc(-c2ccc3ncnc(N4CCN(C)CC4)c3c2)c1 | – | -5.64% [at 2.29 µM]
12 | CCCc1nn(-c2ccccc2)c2c1C(c1cccs1)C(C#N)=C(N)O2 (configuration not stated) | 4.47 µM (active) | –
13 | C=CCSc1nc2ccccc2n1C(=O)/C=C/c1cc(OC)c(OC)c(OC)c1 | 7.94 µM (active) | –
14 | Cc1ccccc1[C@@H](OCCN(C)C)c1ccccc1 | – | -17.5%
15 | O=C(Nc1cccc(NC(=O)c2ccc(-c3cccc(Br)c3)o2)c1)c1ccco1 | 5.01 µM (active) | –
16 | COCC(=O)N1CCC2(CC1)CCN(c1cccc(-c3ccccc3)c1)CC2 | – | -12.7%
17 | O=C(O)CNC(=O)c1ccccc1O | – | 1.11% [at 11.4 µM]
18 | CCC/C=C(\CCC)C(NC(=O)Cc1ccccc1)c1ccc(C(=O)OC)cc1 (configuration not stated) | 10 µM (active) | –
19 | CC(=O)Nc1cc(C(F)(F)F)ccc1Oc1cccc(Br)c1 | 3.98 µM (active) | –
20 | COc1ccc(C(=O)N2CCC3(CCCN(Cc4ccncc4)C3)CC2)cc1 | 3.16 µM (active) | –
21 | CCOC(=O)N1CCN(C(=O)CSCc2ccc(Cl)cc2)CC1 | – | -29.6%

Row | Structure (SMILES) | AC50 | activity, negative = inhibition
22 | Cn1cccc1C(=O)N1CCC2(CCN(Cc3ccccc3)CC2)CC1 | – | -9.53%
23 | CC(C)(C)N1C(=O)[C@@H]2[C@H]3C(=CC[C@H]2C1=O)C(=O)[C@H]1O[C@H]1[C@H]3O | – | 4.81% [at 11.4 µM]
24 | Cc1cc(=Nc2ccc3c(c2)c(N)cc(C)[n+]3C)nc(N)n1C | – | 13% [at 11.4 µM]
25 | COCCn1c(=O)c(-c2cn(C)c3ccccc23)nc2cnc(Oc3ccc(OC)cc3)nc21 | – | 0.611%
26 | O=C(/C=C/c1ccccc1)N/C(=C/c1ccccc1)C(=O)Nc1ccccc1O | 4.47 µM (active) | –
27 | COc1ccc(CCN2C(=O)C(O)=C(C(=O)c3ccco3)C2c2cccs2)cc1OC (configuration not stated) | 1.41 µM (active) | –
28 | CCCc1cc(=O)[nH]c(SCc2cc(Cl)ccc2OC(F)F)n1 | 2.82 µM (active) | –
29 | Cc1ccc(Cl)cc1-n1c(=O)cc(N2CC(C)OC(C)C2)[nH]c1=O (configuration not stated) | – | 35.2%
30 | Cc1cc(C)n2nc(SCc3cc(=O)oc4ccc5ccccc5c34)nc2n1 | 8.91 µM (active) | –
31 | Cc1ccc2[nH]c3c(c2c1)CN(C(=O)CN1c2ccc(F)cc2CCC1C)CC3 (configuration not stated) | 10 µM (active) | –
32 | Cc1c(Br)c([N+](=O)[O-])nn1CC(=O)NCc1ccccn1 | – | -8.45%
33 | N[C@H](C(=O)O)c1ccc(C(=O)O)cc1 | – | -2.88%
34 | CCc1cc2c(Sc3nc4ccccc4s3)ncnc2s1 | 11.2 µM (active) | –
35 | O=C(c1cccc(F)c1)N1CCC[C@@]2(CCN(C(c3ccccc3)c3ccccc3)C2)C1 | – | 8.73%
36 | c1ccc(CNc2ccnc(-c3ccc4c(c3)OCO4)n2)cc1 | – | -0.997% [at 2.29 µM]
37 | Cc1ccc2nc(/C(C#N)=C\c3ccc(OC(=O)c4cccs4)cc3)[nH]c2c1 | 2 µM (active) | –
38 | O=C(CCS(=O)(=O)c1cccc2nsnc12)NC1CCCCC1 | – | 18.2%
39 | COc1cccc(-c2noc(Cn3nc(C)c([N+](=O)[O-])c3C)n2)c1 | 4.47 µM (active) | –
40 | COc1ccc(NC(=O)N2CC3(CCN(C(=O)c4cnccn4)CC3)C2)cc1 | – | 7.59%
41 | CN1CCN(CCCNC(=O)C2CCN(c3nnc(-n4cccc4)s3)CC2)CC1 | – | 2.31%
42 | CSc1nsc(SCc2ccc(Cl)cc2)n1 | 0.355 µM (active) | –

Row | Structure (SMILES) | AC50 | activity, negative = inhibition
43 | CS(=O)(=O)N1CCCC(C(=O)N2CCc3ccccc3C2)C1 (configuration not stated) | – | -20%
44 | COCCNc1nc(SCc2ccccc2)nc2sc3c(c12)CCC3 | 3.16 µM (active) | –
45 | Cc1ccc(S(=O)(=O)Oc2cc(N)c3c(n2)CCC3)cc1 | – | 20.5% [at 11.4 µM]
46 | O=CN[C@@H](Cc1cnc[nH]1)C(=O)O | – | -3.85% [at 11.4 µM]
47 | O=C(COc1ccc2ccccc2c1)NNC(=O)Cc1cccc2ccccc12 | – | 4.04%
48 | Cc1ccc(C(=O)COC(=O)CNC(=O)Cc2ccccc2)cc1[N+](=O)[O-] | 14.1 µM (active) | –
49 | CO[C@@H]1COC(=O)[C@H]2CCCN2C(=O)[C@@H](C)COC(=O)[C@H](COCc2ccccc2)NC(=O)C/C=C\[C@H]1C | – | 10.5% [at 11.4 µM]
50 | O=C(Nc1ccc(Br)cc1)C1CCC(=O)N1Cc1ccccc1Cl (configuration not stated) | 0.447 µM (active) | –
51 | O=C(O)NCC1CCCCC1 (tested in a mixture with another compound) | – | -18.2% [at 11.4 µM]
52 | N#Cc1ccccc1NC(=O)Nc1cccs1 | – | -22.3%
53 | Cc1cc(-c2cccc([N+](=O)[O-])c2)nc2ccc3ccccc3c12 | – | -22.9%
54 | CC12CS(=O)(=O)CC1SC(=S)N2c1ccccn1 (configuration not stated) | – | -20.9%
55 | CC1CC2=C(NC(=S)NC2c2ccc(F)cc2)/C(=C/c2ccc(F)cc2)C1 (configuration not stated) | 8.91 µM (active) | –
56 | O=C(/C=C/c1ccco1)NC(=S)Nc1ccc(N2CCOCC2)c(Cl)c1 | 4.47 µM (active) | –
57 | Cc1cccc(-n2ncc3c(Nc4c(C)n(C)n(-c5ccccc5)c4=O)ncnc32)c1 | – | 9.11%
58 | C/C(CCC(=O)OC[C@@H]1O[C@H](C#Cc2ccccc2)C=C[C@@H]1Oc1ccc(C)cc1)=N/OC[C@@H](C)[C@H](OCc1ccccc1)C(C)C | – | 12.5% [at 11.4 µM]
59 | CC(CC(=O)O)(CC(=O)O)c1ccccc1 | – | 13.9% [at 11.4 µM]
60 | COc1ccccc1-c1cc(NCc2cccc(C)c2)ncn1 | – | 0.571% [at 2.29 µM]
61 | CCCCn1nnnc1SCC(=O)N1CCCC1 | – | -25.2%
62 | COc1ccc(CNc2nc3ccccc3n2Cc2ccccc2)cc1OC | 8.91 µM (active) | –
